From PubChem BioAssay
The list is not random: actives were taken first. Their share in the collection is about 3.2%.
Kir21 block: inhibitors of mouse Kir2.1 inward-rectifier potassium channel; Inward rectifier potassium channel 2 (Mus musculus), P35561; HEK293-Kir2.1, FluxOR thallium flux fluorescence; stronger effect = lower value; B-score at 10 µM; 310,000 compounds, 0.85% hits; AID 1672, 2009;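 active = fluorescence ratio B-score at or below minus 3 SD of library scores, with starting-brightness B-score within 2 SD, cut at about -4.2 in these data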;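 also: channel flux triggered by added potassium and thallium sulfate stimulus; B-score of peak minus minimum fluorescence over baseline after thallium stimulus; more negative B-score means stronger Kir2.1 block with less thallium influx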
ANO1 block: TMEM16A chloride channel inhibitors, primary screen, cell-based, HTS. Anoctamin-1 (Mus musculus), Q8BHY3. HEK293 TMEM16A/YFP iodide influx fluorescence, ionomycin. normalized B-score (activity score, 25-100; higher = stronger inhibition) at 10 µM. 310,000 compounds, 1.2% hits. AID 588511, 2011;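 active = ratio plate-corrected score three or more library SD toward inhibition, starting fluorescence score within five deviations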;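 also: score derived from kinetic fluorescence span divided by baseline fluorescence per well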
CHT allo act: CHT positive allosteric modulators, primary screen, cell-based, membrane potential dye, choline EC20; 310,000 compounds, 0.49% hits; B-score at 10 µM; High affinity choline transporter 1 (Homo sapiens), Q9GZV3; CHT-expressing cells; stronger effect = higher value; LV-AA mutant CHT in HEK293 cells;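 active = initial fluorescence not abnormally high and integrated response B-score, plate-corrected, over 3 SD above library mean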
CHT block: inhibitors of human choline transporter CHT; CHT-expressing cells, membrane potential dye, choline response; stronger effect = lower value; B-score at 10 µM; 310,000 compounds, 0.86% hits; AID 488975, 2010; High affinity choline transporter 1 (Homo sapiens), Q9GZV3;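 active = B-score over 3 SD under the library average, and starting fluorescence ratio not unusually high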;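 also: choline stimulus applied at its EC90 after an EC20 pre-addition; B-score computed on integrated fluorescence ratio after choline addition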
Rce1 inh: yeast Rce1p protease inhibitors, primary screen, biochemical, fluorescence, cell-free homogeneous. yeast membranes, quenched prenylated peptide cleavage fluorescence. calls only. 290,000 compounds, 0.27% hits;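 active = fall in fluorescence gain of 50% or more versus controls, with final raw signal at or below 3038400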
TMEM16A act: TMEM16A chloride channel activators or potentiators, primary screen, cell-based, HTS. Anoctamin-1 (Mus musculus), Q8BHY3. HEK293 TMEM16A/YFP-H148Q/I152L, iodide quench fluorescence; stronger effect = lower value. B-score at 10 µM. 340,000 compounds, 0.3% hits. AID 623877, 2012;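 active = fluorescence-ratio B-score plate-corrected deviation score at least 3 library SD below zero, with starting fluorescence score within 5 deviations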;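 also: channel opened by trigger with iodide after compound preincubation; score built on the fluorescence ratio of max minus min over baseline; more negative score means more quench and so TMEM16A activation or potentiation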
Numbers stand for hits; n = inactive; u = inconclusive; x = not tested or not shown; + = active, no number.

SMILES | Kir21 block | ANO1 block | CHT allo act | CHT block | Rce1 inh | TMEM16A act
C/C(=N\NC(N)=O)C1CC(Cc2ccccc2)C(=O)O1 (stereo not drawn) | n | n | n | n | n | n
Cc1ccc(C2C(C#N)=C(N)Oc3cc(N)ccc32)cc1 (stereo not drawn) | n | n | n | n | n | n
CC(C)c1ccc(-c2csc3ncnc(N4CCN(C)CC4)c23)cc1 | n | n | n | -11 | n | n
Cc1ccccc1NS(=O)(=O)c1ccc(C(=O)NCC(c2ccccc2)N(C)C)cc1 (stereo not drawn) | n | n | n | n | + | n
OCCCCNCc1ccc(OCc2ccccc2Cl)cc1 | n | n | n | n | n | n
COc1cc(F)c(C2=CC(=O)C[C@H](c3ccc(F)cc3)C2)cc1F | x | x | x | x | x | n
CCC(C)NC(=O)c1cc2c(=O)n3cccc(C)c3nc2s1 (stereo not drawn) | n | n | n | n | + | n
CC(=O)Nc1cccc(C(=O)/C=C/c2ccc(Br)cc2)c1 | -6 | n | n | n | n | n
COC(=O)c1cc(C(=O)N2CCN(c3cccc(C)c3C)CC2)cc([N+](=O)[O-])c1 | n | n | n | n | n | n
C/C(=N\N(c1ccccc1)c1ccccc1)c1ccc(O)cc1 | -5.12 | n | n | n | n | n
COc1ccc(OC)c(Nc2cc(C)c3ccccc3n2)c1 | n | n | n | n | n | n
CCOC(=O)C1CCN(C(=O)c2ccccc2NC(=O)C2=C(C)OCCS2)CC1 | n | n | n | n | n | n
COc1ccc([C@H]2Oc3cc(O)cc(O)c3C(=O)C2[C@@H]2C(=O)c3c(O)cc(O)cc3O[C@@H]2c2ccc(OC)cc2)cc1 (stereo partly drawn) | n | 100 | n | n | n | x
CCOC(=O)NC(=O)CSc1ccc(S(=O)(=O)N(C)C2CCCCC2)cn1 | x | x | x | x | x | n
COc1ccc(-c2cc(C(=O)NN3CCOCC3)c3ccccc3n2)cc1OC | n | x | x | x | n | n
Clc1ccc(/C=C/c2nc3ccccc3[nH]2)cc1 | n | n | n | n | n | n
CCN(CC)S(=O)(=O)c1ccc(N2CCOCC2)c(NC(=O)C2CC2)c1 | n | n | n | n | n | n
O=c1c2ccccc2nnn1CSc1nc2ccccc2[nH]1 | n | n | n | n | n | -7.6
COc1ccc(N(C)S(=O)(=O)c2cccc(C(=O)NCC3CCCCC3)c2)cc1 | n | x | x | x | n | -36.9
COc1ccc(CNC(=S)N/N=C(/C)c2ccccc2)cc1 | n | 25 | n | n | n | n
COc1ccc(S(=O)(=O)N(C)CC(=O)NCCCN2CCOCC2)cc1C | x | x | x | x | x | n
CCCSc1nc(N)c2c3c(sc2n1)CN(C)CC3 | n | n | 7.2 | n | n | n
NC1=NC[C@H](Cc2ccc(O)cc2)N1CC1CCCCC1 | n | n | n | n | n | n
Nc1ccc2c(C(F)(F)F)cc(C(F)(F)F)nc2n1 | n | n | n | n | + | n
COc1ccc(CCNC(=S)NCCc2ccc(OC)c(OC)c2)cc1OC | n | 25 | n | n | n | n
SMILES | Kir21 block | ANO1 block | CHT allo act | CHT block | Rce1 inh | TMEM16A act
Cc1cc(C)n(-c2c(C)[nH]c3ccccc23)n1 | -4.2 | n | n | n | n | n
O=C(CCNC(=O)c1ccccc1Cl)Nc1nc(-c2ccccc2Cl)cs1 | n | n | n | n | n | n
O=C(COC(=O)c1ncc(Cl)c(Cl)c1Cl)NC1CCCCCC1 | n | n | n | n | n | n
C[C@]12CC[C@H]3[C@@H](CCC4=CC(=O)CC[C@@]43C)[C@@H]1CC[C@@H]2C(=O)CO | n | n | n | n | n | n
CCCOc1cccc(C2C(C(=O)c3cccs3)=C(O)C(=O)N2Cc2cccnc2)c1 (stereo not drawn) | n | n | n | n | n | n
Clc1ccc(CONc2ncnc3nonc23)c(Cl)c1 | n | 100 | n | n | n | n
Cc1nc(N2CCOCC2)c2oc3ccccc3c2n1 | n | n | n | n | n | n
CN(C)CCNC(=O)/C(=C/c1ccc(-c2cccc(Cl)c2)o1)NC(=O)c1ccccc1 | -4.6 | n | n | n | n | n
COc1ccc(CC(=O)Nc2nc(C(C)(C)C)cs2)cc1 | -8.2 | n | n | n | n | n
CCS(=O)(=O)N1Cc2ccccc2CC1C(=O)Nc1nnc(C2CC2)s1 (stereo not drawn) | n | n | n | n | n | n
OC(CNCC1CCCO1)Cn1c2ccc(Cl)cc2c2cc(Cl)ccc21 (stereo not drawn) | -5.4 | n | n | n | n | n
CCN(CC(=O)Nc1ccc(OC)cc1)CC(=O)Nc1sc2c(c1C(=O)OC)CCCC2 | x | x | x | x | x | n
CCCCCCCN1C(Nc2ccccc2)=NC[C@@H]1Cc1ccccc1 | -5.6 | n | n | n | n | n
COc1ccc(S(=O)(=O)N2CCOCC2)cc1NC(=O)CSc1ccc(F)cc1 | x | x | x | x | x | n
CN1CCN(C2=C(Cl)C(=O)C(c3cnc(N4CCCCC4)s3)=C(Cl)C2=O)CC1 | n | 100 | n | n | n | n
O=C(OCn1ncc(Br)c(Br)c1=O)c1ccc(F)cc1 | n | n | n | -6.5 | n | n
O=C(COc1ccccc1)Nc1c2c(nn1-c1ccccc1)CS(=O)C2 (stereo not drawn) | n | n | n | n | n | n
CC1CCc2sc(C(=O)NN=C3CCC(c4ccccc4)CC3)cc2C1 (stereo not drawn) | n | n | n | n | n | n
Cc1ccc(Oc2ccc(OCC(=O)NC3CCS(=O)(=O)C3)cc2)cc1 (stereo not drawn) | n | n | n | n | n | n
CCOC(=O)C(=Cc1cc(=O)c(OC)co1)C(=O)OCC | -7.35 | x | x | x | n | n
COc1cc(F)ccc1S(=O)(=O)n1c(C)nc2ccccc21 | -6.5 | n | n | n | n | n
Clc1cccc(Cl)c1/C=C/c1nc2ccccc2[nH]1 | n | 25 | n | n | u | n
CC(=O)Nc1ccc(C2=CC(=O)C[C@H](c3ccc4c(c3)OCO4)C2)cc1 | x | x | x | x | x | n
Fc1ccc(C(CCNCc2cccs2)c2ccco2)cc1 (stereo not drawn) | -4.5 | n | n | n | n | n
C#CCOCCOCCOCCNc1nc(N2CCN(C(=O)CCCCCCCCCCNC(=O)[C@H]([C@@H](C)CC)n3cc(CCCCN=C(N)N)nn3)CC2)nc(N2CCN(C(=O)CCCCCCCCCCNC(=O)[C@H](CCCCN)n3cc(C)nn3)CC2)n1 | x | n | 6.3 | n | x | x
S=C(NCCc1ccc(Cl)cc1)NCc1ccccc1 | -7.31 | n | n | n | n | n
Cn1c(NC(=O)c2ccccc2F)c(-c2cccs2)c(=O)c2ccccc21 | n | n | n | n | n | n
Cc1nn(-c2ccccc2)nc1CNC(=O)c1ncoc1-c1ccccc1 | n | n | n | n | n | -5.6
